From PubChem BioAssay
FBPA coupling cs = qHTS Assay for Inhibitors of Fructose-1,6-bisphosphate Aldolase from Giardia Lamblia: Coupling assay counterscreen; coupling enzyme system counterscreen, AmpLite Red fluorescence; AID 2472, 2010; actives 0.67% (n = 290,000); activity change, negative = inhibition, % at 58.2 µM, hits read low; in the data active = activity change below about -30%
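Coupling enzymes only (glyceraldehyde-3-phosphate) + compound, at 57.5 uM final, 10 min RT; add substrate/coupling/AmpLite Red mix, 20 min RT; fluorescence ex 525/em 598 nm. Actives flag coupling-system interference.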
USP1-UAF1 inh = Inhibitors of USP1/UAF1: Primary Screen | Ubiquitin carboxyl-terminal hydrolase 1 (Homo sapiens), O94782 | recombinant USP1/UAF1, Ub-Rhodamine cleavage fluorescence | Potency, µM (series often up to 57.1 µM), for the others: at the top dose activity change, negative = inhibition, hits mostly inhibitors | actives 0.23% (n = 390,000) | AID 743255, 2014; note: potency is the fitted concentration of half-maximal effect; nearly all actives have a fitted effect of over 60% in size
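USP1/UAF1 complex at 1 nM was preincubated with compound for 15 min at room temperature, then Ub-Rho substrate (150nM final) was added. Fluorescence (480/540 nm) was read kinetically, 6 reads every 60 seconds.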
TrxR1 inh = qHTS Assay for Inhibitors of Mammalian Selenoprotein Thioredoxin Reductase 1 (TrxR1): qHTS. Thioredoxin reductase 1, cytoplasmic (Rattus norvegicus), O89049. recombinant rTrxR1, NADPH fluorescence consumption, selenite substrate. Potency, µM (doses to about 114 µM), for the others: at the highest dose activity change, negative = inhibition, actives largely listed as inhibitors. actives 1% (n = 390,000). AID 588453, 2011; note: potency is the fitted concentration of half-maximal effect; nearly all actives have a fitted effect of over 65% in size
Target sequence (O89049 whole entry, looked up): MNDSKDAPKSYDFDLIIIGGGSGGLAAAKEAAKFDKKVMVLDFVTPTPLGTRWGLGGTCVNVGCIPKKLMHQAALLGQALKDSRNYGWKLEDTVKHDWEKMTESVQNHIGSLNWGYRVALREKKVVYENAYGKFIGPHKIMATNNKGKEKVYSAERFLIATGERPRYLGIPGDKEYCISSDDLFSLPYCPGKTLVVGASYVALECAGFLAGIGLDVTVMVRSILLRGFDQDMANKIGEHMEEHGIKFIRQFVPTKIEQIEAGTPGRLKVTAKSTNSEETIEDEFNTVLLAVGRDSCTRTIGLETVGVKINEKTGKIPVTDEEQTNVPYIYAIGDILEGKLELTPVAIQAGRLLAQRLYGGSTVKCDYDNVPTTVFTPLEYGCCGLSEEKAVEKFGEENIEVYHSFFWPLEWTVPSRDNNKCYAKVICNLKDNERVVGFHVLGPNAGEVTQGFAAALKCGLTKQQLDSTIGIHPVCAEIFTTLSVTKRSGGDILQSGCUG
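Rat TrxR1 (90 nM in the dispensed reagent) was pre-reduced with 400 uM NADPH for 5 min at room temperature, then incubated with compound for 15 min. After 400 uM selenite was added, NADPH fluorescence (Ex 340/Em 450 nm) was followed for 8 min.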
GALK inhibitor = qHTS Assay for Inhibitors of Human Galactokinase (GALK); P51570; Purified GALK, Kinase-Glo residual ATP luminescence; Potency, µM (doses to about 57.5 µM), for inactives: at the highest dose activity change, negative = inhibition, actives largely listed as inhibitors; actives 0.007% (n = 270,000); AID 1868, 2009; note: potency is the fitted concentration of half-maximal effect
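Kinase-Glo Plus luminescence measured ATP left after a 1 h room-temperature reaction. The reaction used 5 nM GALK, 100 uM galactose and 35 uM ATP at pH 8.0 (20 mM HEPES, 5 mM MgCl2, 60 mM NaCl, 1 mM DTT, 0.01% BSA).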
TrxR1 substrate = qHTS Assay for Substrates of Mammalian Selenoprotein Thioredoxin Reductase 1 (TrxR1): qHTS; actives 0.01% (n = 390,000); AID 588456, 2011; Potency, µM (series often up to 114 µM), inactives show top-dose activity change, negative = substrate turnover; purified TrxR1 substrate turnover, NADPH consumption readout; Thioredoxin reductase 1, cytoplasmic (Rattus norvegicus), O89049; note: potency is the fitted concentration of half-maximal effect; nearly all actives have a fitted effect of over 50% in size
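Rat TrxR1, dispensed at 90 nM, was prereduced with 400 uM NADPH (final) for 5 min at ~22 deg C, then incubated with compound 15 min before 400 uM selenite. A first-read NADPH fluorescence drop versus no-compound background flagged substrates.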
An asterisk follows results filed as active; ? = inconclusive; . = not tested or not shown; [ ] = dose if it differs, or a comment. Sampled rows, rich in hits. Any-hit rate of the full collection: about 1.5%. Unless noted, calls come from the whole dose curve; as a rule, active = well fitted curve in the direction sought with a large enough effect; inconclusive = small, poorly fitted or top-dose-only effect, or another doubt; inactive = no such curve, though single readings can be large; an effect the other way counts as inactive or inconclusive. % is set by controls: 0 for no effect and ±100 for the full control effect.

SMILES | FBPA coupling cs | USP1-UAF1 inh | TrxR1 inh | GALK inhibitor | TrxR1 substrate
CS(=O)(=O)n1nc(OC(=O)c2cccs2)cc1N | -1 | -28% | ? | 1% | 3%
COC(=O)[C@H](CC(C)C)NS(=O)(=O)NC(=O)OC(C)(C)C | . | . | 10% | . | 7%
CCCCOc1ccc(C(=O)CCN2CCCCC2)cc1 | 3 | -15% | 3.2µM* | 0% | 12%
NC(=O)c1c(/N=C/c2cccs2)sc2c1CCCC2 | 0 | -11% | 40µM* | 2% | -2%
CCOC(=O)c1c(C)[nH]c(C)c1C(=O)COC(=O)/C=C/c1ccco1 | . | -13% | 20µM* | . | -5%
CC(/C=N/n1c(-c2ccncc2)n[nH]c1=S)=C\c1ccco1 | 1 | 1% | 50µM* | -2% | -13%
CCN(CCN(C)C)C(=O)c1ccc2c(c1NCCO)C(=O)c1ccccc1C2=O | -37* | ? | 19%[57.1 µM] | 1% | -15%[57.1 µM]
CCOc1ccc(NC(=O)c2nc(S(=O)(=O)Cc3ccc(F)cc3)ncc2Cl)cc1 | . | . | 4.5µM* | . | 1%
O=C(Nc1ccc(F)cc1)c1ccc(C(=O)N2CCCC(O)C2)cc1 (stereo not given) | . | -12% | 10µM* | . | 14%[57.1 µM]
CC1CCc2cc(F)cc3c2N1C(=O)C(C(=O)Nc1cnccn1)C3=O (stereo not given) | . | . | 7% | . | 16%
CC(C)Cn1c(N)c(C(=O)NCC2CCCO2)c2nc3ccccc3nc21 (stereo not given) | -47* | -20% | 9%[57.1 µM] | 2% | 68%[57.1 µM]
CCOC(=O)c1c(-c2ccc(C)o2)csc1NC(=O)CSc1nnc(C)s1 | -8 | -16% | 8.9µM* | 0% | -2%
O=S1(=O)CCOC[C@H](c2ccccc2)N1Cc1ccc(F)cc1 | . | . | 13% | . | -1%
Nc1ccc(-c2nc3ccc(N)cc3o2)cc1 | 0 | ? | 79µM* | 3% | 846%
CCOC(=O)c1c(C)[nH]c2c1cc(O)c1ccccc12 | -33* | -4% | -5% | -2% | -5%
COc1ccc(S(=O)(=O)Nc2ccc3c(c2)OCO3)cc1 | 0 | -1% | -3% | 1% | -3%
CCOc1ccc(C(NC(C)=O)c2cc(Cl)c3cccnc3c2O)cc1 (stereo not given) | . | . | 22%[0.0914 µM] | . | -6%
Cc1ccc(S(=O)(=O)NC(C(=O)Oc2ccc3ccc(=O)oc3c2)c2ccccc2)cc1 (stereo not given) | -2 | -19% | 50µM* | -1% | 259%
CCCCNC(=O)[C@@H]1CC=C[C@@H]2CCN(Cc3ccccc3)C(=O)[C@@H]21 | . | . | 17% | . | -2%
CCCC[n+]1ccn(C2=C([O-])c3ccccc3C(=O)/C2=N\S(=O)(=O)c2ccccc2)c1 | . | ? | 0% | 0% | -11%
CCCCCCCCCCCCCCCCCCN(CCCCCCCCCCCCCCCCCC)c1ccc(/C=C/c2ccc(C=O)cc2)cc1 | . | . | 15% | . | 6%
CC(=O)OCCn1c2nc(=O)[nH]c(=O)c-2nc2cc(C)c(C)cc21 | -19 | 28µM* | -7% | -4% | -23%
OC[C@@H]1OC(O)[C@H](O)[C@H](O)[C@H]1O (stereo not given in full) | 0 | . | . | . | .
O=S(=O)(/C=C/C=C/S(=O)(=O)c1ccccc1)c1ccccc1 | . | 1% | 2µM* | . | 12%[57.1 µM]
COc1ccc2c(c1)c1nnc(SC)nc1n2Cc1ccccc1 | . | . | 8% | . | 1%
SMILES | FBPA coupling cs | USP1-UAF1 inh | TrxR1 inh | GALK inhibitor | TrxR1 substrate
CCOC(=O)c1ccccc1S(=O)(=O)N1CCN(c2nc(-c3cccs3)nc3ccccc23)CC1 | . | . | 17% | . | 1%
O=C1[C@H](Cc2ccccc2)NC/C=C\C[C@@H](c2ccco2)N1Cc1ccccc1 | . | . | 12% | . | 3%
Cc1cc(NC(=O)COc2cccc3cccnc23)no1 | -32* | . | . | 2% | .
C/C=C1\COC(C(=O)NCc2ccccc2)(C(F)(F)F)C=C1C=C1CCCCC1 (stereo not given) | 1 | -31% | 1µM* | . | 5%
O=C(Cc1csc(N2CCOCC2)n1)N/N=C/c1ccc(O)c(O)c1O | -61* | -18% | 32%[57.1 µM] | 6% | -9%[57.1 µM]
Cc1ccc(CC(=O)NO)cc1 | . | . | 18% | . | 6%
CC1(C)CC(=O)C2=C(C1)OC1=C(C(=O)CC(C)(C)C1)C2c1ccc(O)c([N+](=O)[O-])c1 | 5 | -21% | 18% | 5% | 5%
Cc1ccc2nc(-c3ccc(C)o3)c(Nc3ccc(Cl)cc3)n2c1 | . | . | ? | . | 11%
Cc1ccc(C2C(C(=O)c3cc4ccccc4o3)=C(O)C(=O)N2CCN2CCOCC2)o1 (stereo not given) | -14 | -6% | 22µM* | 0% | -9%
O=S(=O)(Nc1ncccn1)c1ccc(Cl)cc1 | 3 | -18% | 21% | 5% | 8%
CCOC(=O)C(=O)C1=C(N2CCOCC2)/C(=C\c2ccc(F)cc2)CC1 | 0 | -24% | ? | 1% | -6%
COc1cc2nc(N3CCCN(C)CC3)nc(Nc3ccncc3)c2cc1OC | . | . | -30% | . | 18%
O=[N+]([O-])c1cc(S(=O)(=O)C(F)(F)F)ccc1Sc1nc2ccccc2s1 | -2 | -6% | 1.6µM* | 0% | -7%
COc1ccc(C(C)=O)cc1COC(=O)CNC(=O)c1ccccc1F | 2 | -12% | 16µM* | 0% | 0%
Cc1ccc2nc3c(nc2c1C)C(O)=C3O | 4 | -20% | 8.9µM* | 5% | 2%[57.1 µM]
C#CC(=O)N(c1cc(OC)ccc1OC)C(C(=O)NC1CCCC1)c1cccs1 (stereo not given) | -1 | -7% | 1µM* | -2% | -2%
c1coc(-c2nc(-c3ccco3)c(-c3ccco3)nc2-c2ccco2)c1 | -14 | ? | 2.8µM* | -1% | 9%[57.1 µM]
COCCNC(=O)c1noc2c1CCc1cc(OC)ccc1-2 | -2 | 6% | ? | 2% | 5%
CCc1cc(SC#N)cc(C)c1NC(=O)CCl | 1 | -15% | ? | 0% | 20%[57.1 µM]
O=C(C[n+]1ccccc1Br)c1ccc(I)cc1 | . | . | ? | . | -3%
N#Cc1cccc(NC(=S)Nc2ccccc2)c1 | 0 | -15% | 45µM* | 2% | -4%
CC(C)N1CCc2c(sc(NC(=O)CCS(=O)(=O)c3ccccc3)c2C#N)C1 | 0 | -7% | 10µM* | 5% | -7%
CCOC(=O)c1cccc(NC(=O)CCS(=O)(=O)c2ccc(Br)s2)c1 | 1 | -14% | 5% | 1% | -2%
